# Data taken from PubChem BioAssay AID623989 (Broad Institute, 2012).
# Potency and affinity values are given separately. Records with an inconclusive call do not appear. Where a call stands in place of a potency, no number is given. The source made the active and inactive calls.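 How the source made its calls: active means curve fit gives half-maximal inhibition potency at or below twice the top tested dose in every run; inconclusive means runs disagree, flat partial inhibition, or poor curve fit; inactive means inactive in every run, flat, reversed or weak.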
# Molecular target: Glycogen synthase kinase-3 beta (Homo sapiens) (UniProt P49841)
# Sequence (P49841 whole entry, looked up): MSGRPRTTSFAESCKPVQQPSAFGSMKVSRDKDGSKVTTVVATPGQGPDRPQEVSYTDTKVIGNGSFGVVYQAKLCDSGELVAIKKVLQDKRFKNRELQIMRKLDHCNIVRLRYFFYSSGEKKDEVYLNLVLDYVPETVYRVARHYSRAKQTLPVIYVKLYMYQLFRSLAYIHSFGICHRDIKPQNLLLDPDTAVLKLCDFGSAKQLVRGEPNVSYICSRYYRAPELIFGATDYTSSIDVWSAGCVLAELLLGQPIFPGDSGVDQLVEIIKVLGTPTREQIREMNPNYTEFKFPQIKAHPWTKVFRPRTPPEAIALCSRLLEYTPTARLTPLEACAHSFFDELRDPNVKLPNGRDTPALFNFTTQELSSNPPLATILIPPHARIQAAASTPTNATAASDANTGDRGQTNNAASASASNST
# Assay: GSK3beta kinase inhibitors, dose response, biochemical, microfluidics, dry powder samples, set 2 (AID 623989)
smiles,measurement,value
COc1cc(C(=O)N2CCN(c3ccccn3)CC2)cc(OC)c1OC,outcome,inactive
